Hit rate of the full screen: of about 1,200 compounds, about 360 (30%) were called active. The rule behind the calls is not given here. These entries were drawn from the full list. Measured potencies and affinities stand elsewhere.
test: antibacterial activity by ATP level – BacTiter-Glo luminescence, cherry-picked samples, counter-screen, dose response (AID 504843); details: bacterial growth; series mostly up to 15 µM

Row | Structure (SMILES) | outcome
1 | CCOc1ccc(N(CC(=O)NCc2ccc(OC)cc2)S(=O)(=O)c2c(C)[nH]c(=O)[nH]c2=O)cc1 | inactive
2 | CN1CCc2c(sc3nc(SCC(=O)N4CCOCC4)nc(N)c23)C1 | inactive
3 | Cc1cc(C)c(C#N)c(Oc2ccccc2Br)n1 | inactive
4 | Cc1nnc(Nc2ccc(Cl)c(C(F)(F)F)c2)[nH]c1=O | inactive
5 | CC(/C=N/NC(=O)c1n[nH]c2c1CCC2)=C\c1ccccc1 | inactive
6 | CCCN=C1N(CC)C[C@@H]2[C@@H]3C(=O)N(C)C(=O)[C@@H]3[C@](Cc3ccccc3)(C(=O)OC)N12 | inactive
7 | O=C(CCCc1nc2ccccc2s1)NC1CCOC1=O (stereo not drawn) | inactive
8 | Cc1cccc(NC(=O)CN(c2ccc(F)cc2)S(C)(=O)=O)c1 | inactive
9 | Cc1cccc(CS(=O)(=O)c2ncc(Cl)c(C(=O)Nc3nnc(C(C)C)s3)n2)c1 | inactive
10 | O=C(C[C@H]1C[C@H](C(=O)N2CCOCC2)[C@@]2(CCC3CCCC3)c3[nH]c4cc(-c5ccco5)ccc4c3CCN2C1=O)NCCCn1ccnc1 | inactive
11 | CC(=O)Nc1ccc(/C=N/N2CCCCC2)cc1 | inactive
12 | Cc1ccc(/C=C2/C(=N)N3N=C(CC(=O)N4CCCC4)SC3=NC2=O)o1 | inactive
13 | C=CCN1C(=O)c2ccc(C(=O)N3CCC(C(N)=O)CC3)cc2C1=O | inactive
14 | CC(NC(=O)c1ccc([N+](=O)[O-])o1)C12CC3CC(CC(C3)C1)C2 (stereo not drawn) | inactive
15 | CC(C)N1CCc2c(sc(NC(=O)c3ccc(S(=O)(=O)N4CCc5ccccc54)cc3)c2C(N)=O)C1 | inactive
16 | Cc1ccc2nc(C(=O)O)c(C(=O)O)nc2c1 | inactive
17 | NC(=O)Cn1c(-c2nonc2N)nc2ccccc21 | inactive
18 | CC(C)c1nn2c(=O)cc(CSc3ccccc3NC(=O)c3ccccc3F)nc2s1 | inactive
19 | COc1ccc(-n2c(Cc3cccn3C)nnc2SCC(=O)NCc2ccc(F)cc2)cc1 | inactive
20 | CC(=O)c1ccc(NC(=O)CSc2nnc(C3CC3)n2C2CC2)cc1 | inactive
21 | Cc1ccc2cc(CCNC(=O)C(=O)c3c(C)[nH]c4ccccc34)c(=O)[nH]c2c1 | inactive

Row | Structure (SMILES) | outcome
22 | O=C(Nc1ccc(F)cc1)Nc1cc(S(=O)(=O)N2CCOCC2)ccc1N1CCCC1 | inactive
23 | O=C(/C=C/c1ccccc1)Nc1cc(S(=O)(=O)N2CCOCC2)ccc1N1CCCC1 | inactive
24 | CC(Sc1ccsc1[N+](=O)[O-])C(=O)N1CCN(c2ccccn2)CC1 (stereo not drawn) | inactive
25 | Nc1ccn(CC(=O)N2CCN(c3ccccn3)CC2)c(=O)n1 | inactive
26 | COC(CNc1ncnc2sc(-c3ccccc3)cc12)OC | inactive
27 | Cc1cccc(-c2nnc(-c3cccc(NC(=O)Cc4cccs4)c3)o2)c1 | inactive
28 | O=C(CSc1nnc(-c2cccnc2)o1)Nc1ccc(Cl)cc1 | inactive
29 | CSc1cccc(NC(=O)CN(C)S(=O)(=O)c2cnc[nH]2)c1 | inactive
30 | CC1CCN(C(=O)c2[nH]cnc2C(=O)N[C@@H](C)C(=O)OC(C)(C)C)CC1 | inactive
31 | C[C@H](NC(=O)c1nc[nH]c1C(=O)NCCCCCNC(=O)OC(C)(C)C)c1ccccc1 | inactive
32 | CCCCCCCN(c1ccccc1)[C@@H]1C[C@H]2CCCC(=O)N3CC[C@@H](C1)[C@@H]23 | inactive
33 | CCOC(=O)c1c(C)[nH]c(C(=O)N(C)Cc2cccc(OC)c2OC)c1C | inactive
34 | O=C1CN2C(=Nc3ccc(Br)cc3C2c2ccccc2)CCN1 (stereo not drawn) | inactive
35 | CC[C@H]1OC(=O)[C@H](C)[C@@H](O[C@H]2C[C@@](C)(OC)[C@@H](O)[C@H](C)O2)[C@H](C)[C@@H](O[C@@H]2O[C@H](C)C[C@H](N(C)C)[C@H]2O)[C@](C)(O)C[C@@H](C)CN(C)[C@H](C)[C@@H](O)[C@]1(C)O | inactive
36 | O=[N+]([O-])c1ccc(/C=N/n2c(CO)nc3ccccc32)s1 | inactive
37 | Cc1nn(-c2ccccc2)c2nc3c(cc12)C(=O)CCC3 | inactive
38 | O=C(CN1CCC(n2nnc3cc(F)ccc32)CC1)NCc1ccco1 | inactive
39 | Nc1nc2n(n1)C(c1cccc(Br)c1)CC(c1ccccc1)N2 (stereo not drawn) | inactive
40 | Nc1ccccc1S(=O)(=O)NC1=NCCCCC1 | inactive
41 | CCOc1ccc(-c2c(C(=O)N/N=C/c3c[nH]c4ccccc34)nnn2-c2nonc2N)cc1 | inactive
42 | Cc1ccc(NC(=O)NCc2ccccn2)cc1Cl | inactive

Row | Structure (SMILES) | outcome
43 | Cc1ccc(NC(=O)c2ncn(CCCNCc3ccccn3)n2)cc1C | inactive
44 | COc1ccc(CN2CCN(C(=O)C3CCC(CNS(=O)(=O)c4ccccc4)CC3)CC2)c(OC)c1OC (stereo not drawn) | inactive
45 | Cc1nc2ncnn2c(C)c1CCC(=O)N1CCCCC1 | inactive
46 | COc1ccc(Nc2cc(C)nc3nc(C)nn23)c(OC)c1 | inactive
47 | O=C(Cn1cc([N+](=O)[O-])cn1)N1CCN(c2ccccc2)CC1 | inactive
48 | CSc1ccc(NC(=O)N2CCN(c3nc4ccccc4s3)CC2)cc1 | inactive
49 | COCCC1CCCCN1C(=O)c1cccc(OC2CCN(S(C)(=O)=O)CC2)c1 (stereo not drawn) | inactive
50 | CCN1CCN(CCCNc2ncnc3nc[nH]c23)CC1 | inactive
51 | C1=C(CCNc2ncnc3c2cnn3-c2ccccc2)CCCC1 | inactive
52 | COc1ccc(-c2c(-c3cc(OC)cc(OC)c3)n(C)c3ccc(-c4ccc(S(N)(=O)=O)cc4)cc23)cc1 | inactive
53 | CC(C)c1ccc(C(=O)CN2C(=O)NC3(CCc4ccccc43)C2=O)cc1 (stereo not drawn) | inactive
54 | Cc1nc(Cl)c(C(=O)NCc2ccccc2)c(C)c1Cl | inactive
55 | C#CCOCCOCCOCCNc1nc(N2CCN(C(=O)Cn3cc(CC(C)O)nn3)CC2)nc(N2CCN(C(=O)[C@H](CCCCN)n3cc(CCCC)nn3)CC2)n1 (stereo partly drawn) | inactive
56 | O=C(C1CCCO1)N1CCN(c2c3c(nc4cc(-c5ccc(F)cc5)nn24)CCC3)CC1 (stereo not drawn) | inactive
57 | Nc1nc(CN2CCCCC2)cs1 | inactive
58 | Nc1nc(NCC2CCCO2)nc(Nc2cccc(Cl)c2)c1[N+](=O)[O-] (stereo not drawn) | inactive
59 | O=C(NCc1ccccc1)C(=O)NCC1OCCN1S(=O)(=O)c1ccc([N+](=O)[O-])cc1 (stereo not drawn) | inactive
60 | COC(=O)c1ccc(Cl)cc1NC(=O)/C=C/c1ccc(C)o1 | inactive
61 | CC(NC(=O)c1ccc([N+](=O)[O-])cc1[N+](=O)[O-])c1ccc(-c2ccccc2)cc1 (stereo not drawn) | inactive
62 | O=C(Nc1ccc(F)cc1)C1CC(=O)N(Cc2ccco2)C1 (stereo not drawn) | inactive
63 | O=C(Cn1nc(C(F)(F)F)c2c1CCCC2)NCc1ccco1 | inactive

— PubChem BioAssay AID504843 (Broad Institute, 2011)
